Data published in PubChem BioAssay (NCI).
Compounds without any hit were thinned out: in the full panel of roughly 83,000, 20% have a hit.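 How to read the values: 0–100, growth inhibition (40 = 60% inhibited); 0, no net growth; -100 to 0, cell death (-40 = 40% of starting cells died; -100 = all dead).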 Values without a mark were called inactive. Active and inactive are the calls of the source. Rule for the calls: active = growth percent below 10; inactive = the rest.

Columns and labels:
Assay in all cases: NCI-60 one-dose screen, 48 h (100 = growth as untreated, 0 = no growth, -100 = all killed)
Conditions in all cases: 10 µM unless noted
NCI-H23 lung = tested on: NCI-H23 lung
NCI-H226 lung = tested on: NCI-H226 lung
NCI-H322M lung = tested on: NCI-H322M lung
HOP-62 NSCLC = tested on: HOP-62 NSCLC
NCI-H460 lung = tested on: NCI-H460 lung
HOP-92 NSCLC = tested on: HOP-92 NSCLC
NCI-H522 lung = tested on: NCI-H522 lung
A549/ATCC NSCLC = tested on: A549/ATCC NSCLC
786-0 renal = tested on: 786-0 renal
COLO 205 colon = tested on: COLO 205 colon
DU-145 prostate = tested on: DU-145 prostate
K-562 leukemia = tested on: K-562 leukemia
MALME-3M melanoma = tested on: MALME-3M melanoma
MDA-MB-231 breast = tested on: MDA-MB-231 breast
RXF 393 renal = tested on: RXF 393 renal
SF-268 CNS = tested on: SF-268 CNS
SF-295 CNS = tested on: SF-295 CNS
SF-539 CNS = tested on: SF-539 CNS
UACC-257 melanoma = tested on: UACC-257 melanoma
M14 melanoma = tested on: M14 melanoma

Row | Compound | growth (NCI-H23 lung) | growth (NCI-H226 lung) | growth (NCI-H322M lung) | growth (HOP-62 NSCLC) | growth (NCI-H460 lung) | growth (HOP-92 NSCLC) | growth (NCI-H522 lung) | growth (A549/ATCC NSCLC) | growth (786-0 renal) | growth (COLO 205 colon) | growth (DU-145 prostate) | growth (K-562 leukemia) | growth (MALME-3M melanoma) | growth (MDA-MB-231 breast) | growth (RXF 393 renal) | growth (SF-268 CNS) | growth (SF-295 CNS) | growth (SF-539 CNS) | growth (UACC-257 melanoma) | growth (M14 melanoma)
1 | COc1ccc(-c2cc(=O)c3c(OC)c4ccoc4cc3o2)cc1 | 99.4% | 95.5% | 77.8% | 108% | 73.7% | 90.1% | 82.4% | 86.2% | 116% | 102% | 106% | 88.2% | 113% | 91.7% | 107% | 97.9% | 40.7% | 105% | 107% | 115%
2 | Cc1nn(-c2ccc(F)cc2)c2ncnc(Nc3ccc(NC(=O)Nc4ccc(Cl)c(C(F)(F)F)c4)cc3)c12 | 22.4% | 58% | 67.5% | 45% | 10.9% | -8.33% (active) | 12.1% | 50.7% | 40.7% | 4.15% (active) | 41.8% | 15.3% | 34% | 71.6% | 19.4% | 66% | 6.74% (active) | 48.2% | 26.8% | 38.1%
3 | O=C(Nc1cccc2[nH]c(C(F)(F)F)nc12)c1ccc(-n2cnnn2)cc1 | 82.1% | 92.2% | 107% | 97.6% | 81.9% | 82.5% | 57.3% | 98.1% | 106% | 105% | 102% | 21.5% | 84.5% | 93.1% | 96.1% | 96% | 92.5% | 103% | 107% | 107%
4 | FC(F)(F)c1nc2c(NCc3ccc(-c4ccccc4)cc3)cccc2[nH]1 | 80.8% | 79% | 85.8% | 106% | 44.8% | 62% | 50.8% | 55.5% | 85% | 90.3% | 81.2% | 6.87% (active) | 71.4% | 57.7% | 85.7% | 76.5% | 88.9% | 81.3% | 87.7% | 90.1%
5 | C=CC(COC(c1ccccc1)(c1ccccc1)c1ccccc1)N(CC)CC (stereo not given) | 65.2% | 56.2% | 87% | 61.8% | 58.1% | 75.7% | 54.9% | 63.1% | 77.6% | 0.413% (active) | 69.9% | 14.4% | 61.9% | 37% | -5.47% (active) | 81.9% | 64.1% | 62.6% | 6.09% (active) | 9.54% (active)
6 | COc1ccc(/C=C/c2nc(-c3n[nH]c(=O)n3-c3ccccc3)c3ccccc3n2)cc1 | 94.8% | 93.5% | 93.7% | 95.8% | 100% | 101% | 85.6% | 99.9% | 94% | 105% | 102% | 95.7% | 94.3% | 94.5% | 101% | 97.3% | 99.6% | 101% | 106% | 94.1%
7 | Cc1nc2ccccc2n1C(=O)C[C@@H]1NC(=S)NC1=O | 95.5% | 92.4% | 96% | 93.2% | 104% | 123% | 96.8% | 93.1% | 101% | 98.9% | 109% | 107% | 83.8% | 95.8% | 108% | 95.1% | 98.4% | 98.6% | 86.9% | 89.3%
8 | Cc1ncc(C(=O)Nc2ccc(CN3CCN(C)CC3)c(C(F)(F)F)c2)cc1C#Cc1cnc2cccnn12 | -38.4% (active) | -56.8% (active) | -1.83% (active) | 4.59% (active) | -53.1% (active) | -4.77% (active) | -18.9% (active) | -2.38% (active) | 1.06% (active) | -41.5% (active) | 5.5% (active) | 0.556% (active) | -72% (active) | -1.12% (active) | -58.1% (active) | -29.8% (active) | 8.94% (active) | -52.2% (active) | -2.41% (active) | -79.9% (active)
